High-throughput results (PubChem)
GLA spleen mod: inhibitors or activators of human alpha-galactosidase in spleen homogenate | P06280 | human spleen homogenate, 4MU-alpha-Gal fluorescence, 40 min | Potency, µM (series often up to 80 µM), without a hit: at the highest dose activity change, negative = inhibition, most hits filed as inhibitors | 0.008% of 240,000 active | AID 2107;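 also: potency is read from the fitted curve at half-maximal effect; 0% = enzyme with vehicle and -100% = no enzyme basal signal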
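Spleen homogenate 1 ug + cpd (titration) + 4-MU-alpha-D-galactopyranoside 1 mM; 37C 40 min; 50 mM citrate/phosphate pH 5.0, 0.01% Tween-20; stop pH 10; fluorescence 365/440; AC50 via Hill.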
aGlu spleen mod: lysosomal alpha-glucosidase (human) modulation | P10253 | human spleen homogenate, 4-MU-alpha-glucoside fluorescence | Potency, µM (top dose mostly 79.9 µM), for inactives: at the top dose activity change, negative = inhibition, usual class: inhibitors | 0.006% of 240,000 active | AID 2112;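 also: potency is read from the fitted curve at half-maximal effect; 0% = enzyme with vehicle and -100% = no enzyme basal signal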
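Compounds were titrated against alpha-glucosidase in spleen homogenate at pH 5.0, with 1 mM 4-methylumbelliferyl substrate for 40 min at 37 C. Reactions were quenched with pH 10 NaOH/glycine and fluorescence measured.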
GAA inhib: inhibitors of human lysosomal alpha-glucosidase. Potency, µM (top dose mostly 76.9 µM), inactives show at the top dose activity change, negative = inhibition, hits mostly inhibitors. 0.005% of 200,000 active. AID 1466. purified human GAA, 4-MU-alpha-glucoside fluorescence. P10253;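 also: potency is read from the fitted curve at half-maximal effect; plate controls were uninhibited enzyme wells for no effect and no-enzyme background for full effect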
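Fluorogenic assay: 4 nM human alpha-glucosidase with 400 uM 4-methylumbelliferyl-alpha-D-pyranoside in 50 mM citrate/phosphate, 0.005% Tween-20, pH 5.0, 20 min at room temperature. Compounds tested up to 77 uM; AC50 from Hill fits.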
GLA inh pH 4.5: inhibitors of human alpha-galactosidase A at pH 4.5; purified enzyme, 4-MU-alpha-Gal fluorescence, pH 4.5; AID 1467; P06280; activity change, negative = inhibition, % at 105 µM; 230,000 tested, under 10 active;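 also: 0% = full activity with enzyme and -100% = basal without enzyme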
Target sequence (P06280 whole entry, looked up): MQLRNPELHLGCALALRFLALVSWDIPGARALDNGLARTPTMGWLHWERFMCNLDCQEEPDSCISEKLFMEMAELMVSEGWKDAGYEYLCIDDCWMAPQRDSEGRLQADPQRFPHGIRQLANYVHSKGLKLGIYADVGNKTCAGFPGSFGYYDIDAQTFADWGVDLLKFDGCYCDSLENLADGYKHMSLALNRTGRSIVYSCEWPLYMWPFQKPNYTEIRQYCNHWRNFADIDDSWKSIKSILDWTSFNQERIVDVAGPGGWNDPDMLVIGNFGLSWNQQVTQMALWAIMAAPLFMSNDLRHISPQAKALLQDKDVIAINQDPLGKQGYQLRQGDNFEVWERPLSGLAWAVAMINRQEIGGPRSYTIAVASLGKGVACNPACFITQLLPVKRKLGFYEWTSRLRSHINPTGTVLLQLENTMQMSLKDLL
N370S GC: inhibits or activates N370S mutant glucocerebrosidase; 0.092% of 330,000 active; AID 2101; P04062; N370S GC spleen homogenate, 4MU-glucoside fluorescence; Potency, µM (titrated, usually from 59.4 µM), for the others: at the highest dose activity change, negative = inhibition, hits mostly inhibitors;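 also: potency is read from the fitted curve at half-maximal effect; 0% = full enzyme activity and -100% = no enzyme basal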
GAA glycogen: GAA glycogen-cleavage inhibition or activation; recombinant GAA, glycogen substrate, Amplex Red glucose oxidase fluorescence; P10253; Potency, µM (top dose mostly 76.4 µM), without a hit: at the top dose activity change, negative = inhibition, hits mostly inhibitors; 0.38% of 300,000 active; AID 2100;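 also: potency is read from the fitted curve at half-maximal effect; 0% = full enzyme reaction and -100% = no-enzyme basal signal; the screen sought inhibitors and activators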
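qHTS, 1536-well; enzyme 4 nM final; cpd up to 77 uM; substrate bovine liver glycogen 30 ug; 50 mM citrate/phosphate pH 5.0, 0.01% Tween-20; 37 C, 40 min; Amplex Red detection 45 min RT; Hill fit → AC50.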
An asterisk follows results filed as active; ? = inconclusive; nt = no result given; [ ] = another dose, or the depositor's remark. In the library only some 0.43% were active in any assay of this set; here they are far more common. Calls follow the shape of the dose curve; as a rule, active = well fitted curve in the direction sought with a large enough effect; inconclusive = small, poorly fitted or top-dose-only effect, or another doubt; inactive = no such curve, though single readings can be large; an effect the other way counts as inactive or inconclusive.

SMILES	GLA spleen mod	aGlu spleen mod	GAA inhib	GLA inh pH 4.5	N370S GC	GAA glycogen
CC(C)c1onc(-c2c(Cl)cccc2Cl)c1COc1ccc(/C=C/c2cccc(C(=O)O)c2)c(Cl)c1	11%	7%	nt	nt	10%	nt
COc1ccc(-c2nc3cnccn3c2Nc2ccc(C)cc2)cc1	5%	-22%	2%	-8	?	7.1µM*
O=C1CC(Nc2ccc(N3CCOCC3)cc2)C(=O)N1c1ccccc1F (centres undefined)	1%	0%	0%	-9	-4%	25µM*
COC(=O)CC1c2ccccc2C(Cc2ccc(OC)cc2)C(C)N1C(=O)OC (centres undefined)	-2%[17.5 µM]	-1%[17.4 µM]	nt	0	-9%[12.8 µM]	nt
Cc1[nH]c2ccccc2c1/C=N/NC(N)=S	9%	-26%	nt	-1	-11%	?
COc1ccc(-n2sc3c(c2=S)-c2cc(OC)ccc2NC3(C)C)cc1	7%	-17%	1%	0	2%	?
N#Cc1c(N)nc(N)nc1Nc1ccc(Br)cc1	-3%	6%	1%	-1	-22%	-1%
O=c1cc(-c2ccccc2)oc2c(O)c(O)ccc12	22%	16%	nt	-11	-12%	nt
CCc1cccc(C)c1Nc1c(-c2cccc(O)c2)nc2sccn12	nt	nt	nt	nt	nt	35µM*
C#CCOCCOCCOCCNc1nc(N2CCN(C(=O)CCCCCCCCCCNC(=O)[C@H](CO)n3cc(CCCSC)nn3)CC2)nc(N2CCN(C(=O)CCCCCCCCCCNC(=O)[C@H](CCCN=C(N)N)n3cc(C[C@@H](C)CC)nn3)CC2)n1	nt	nt	nt	nt	3.2µM*	nt
CCc1nnc(N/N=C/c2cc(C)c(C)cc2C)n1N	nt	nt	nt	nt	-4%	8.9µM*
O=C(Nc1ccccc1Cl)[C@H](CSCc1ccccc1)N1Cc2ccccc2C1=O	nt	nt	nt	nt	nt	2%[76.3 µM]
CC(=O)c1ccc(N2CCN(C(=O)CCC(=O)c3cccs3)CC2)cc1	10%	0%	1%	1	4%	6%
CCN(C(=O)c1c(C)cc(=O)oc1C)c1ccc2c(c1)OCO2	-17%	-6%	0%	-6	6%	2%
Nc1n[nH]c2ccccc12	-4%	-24%	-3%	-17	7%	3.5µM*
CC(=O)N1CCC2(CCN(Cc3cc(C(F)(F)F)cc(C(F)(F)F)c3)CC2)CC1	4%	-2%	nt	nt	-6%	nt
CCCCCn1c(CN2CCN(c3cccc(Cl)c3)CC2)nc2c1c(=O)n(C)c(=O)n2C	5%	-1%	?	-8	-5%	-11%
CC(C)C/C(O)=C/c1nc2cc(Cl)ccc2oc1=O	-8%	-6%	0%	2	2%	?
COC(=O)[C@H](CCSC)NC(=O)C/C=C\[C@@H](C)CO	-6%[17.5 µM]	-3%[17.4 µM]	nt	nt	1%[12.8 µM]	nt
N#C/C(=C\c1ccc(O)c(O)c1)C(=O)N1CCCC1	-19%	-21%	-3%	-13	-27%	2.8µM*
O=C(O)c1cc2c(ccc3ccccc32)o1	40µM*	-12%	-2%	6	?	28%
CCOc1cc(-c2nc3ccccn3c2NCC2CCCO2)ccc1O (centres undefined)	-9%	-19%	2%	2	3%	25µM*
COc1ccc(Nc2cc(C)c3c(O)cccc3n2)cc1	8%	4%	nt	0	-18%	22µM*
Cc1cc(C)cc(N(CC(=O)NC2CCCCCC2)S(=O)(=O)c2c(C)[nH]c(=O)[nH]c2=O)c1	7%	5%	nt	-3	0.71µM*	4%
Cc1ccc(S(=O)(=O)N/N=C/c2ccc(O)cc2O)cc1[N+](=O)[O-]	6%	-1%	nt	2	8%	25µM*
SMILES	GLA spleen mod	aGlu spleen mod	GAA inhib	GLA inh pH 4.5	N370S GC	GAA glycogen
COc1ccc(-c2ccc3c(n2)CCCN3C[C@H](O)CN2CCCc3nc(-c4ccc(Br)cc4)ccc32)cc1	0%[17.5 µM]	0%[17.4 µM]	nt	nt	-7%[12.8 µM]	nt
C#CCOCCOCCOCCNc1nc(N2CCN(C(=O)CCCCCCCCCCNC(=O)Cn3cc(CCCCCN)nn3)CC2)nc(N2CCN(C(=O)CCCCCCCCCCNC(=O)[C@H]([C@@H](C)CC)n3cc(CCCCN=C(N)N)nn3)CC2)n1	nt	nt	nt	nt	18µM*	nt
Cc1ccc(S(=O)(=O)N/N=C/c2cc([N+](=O)[O-])ccc2O)cc1[N+](=O)[O-]	4%	7%	-12%	-8	2%	-6%
Cc1ccc2c(Sc3ccccc3)c(C(=O)NCc3ccccc3F)[nH]c2c1	nt	nt	nt	nt	nt	3%[76.3 µM]
C[C@@](N)(Cc1ccc(O)c(O)c1)C(=O)O	-5%	-15%	nt	3	-6%	nt
CCc1nnc(N/N=C/c2c(C)[nH]c3ccccc23)n1N	6%	0%	8%	4	6%	7.9µM*
COc1cccc(Nc2nc(-c3cccs3)nc3ccccc23)c1	-4%	1%	-3%	3	13µM*	7%
COC(=O)c1cc(NCc2cccs2)ccc1N1CCOCC1	4%	8%	-9%	-8	1%	?
Cc1cc(C)cc(N(CC(=O)NC2CCC(C)CC2)S(=O)(=O)c2c(C)[nH]c(=O)[nH]c2=O)c1 (centres undefined)	-1%	-3%	nt	-10	0.4µM*	3%
CC(C)C(=O)N[C@H]1CCCN1C(=O)/C=C\c1ccccc1	-16%[17.5 µM]	3%[17.4 µM]	nt	nt	4%[12.8 µM]	nt
CCCCCCC1(C)NC(=S)N(c2ccccc2)N1 (centres undefined)	-8%	-6%	-4%	4	9%	?
Cc1oc(-c2ccccc2Cl)nc1Cn1c(SCc2cccc(F)c2)nc2cccnc21	nt	nt	nt	nt	nt	-11%[76.3 µM]
O=C(O)C1OC(Oc2c(-c3ccc(O)c(O)c3)oc3cc(O)cc(O)c3c2=O)C(O)C(O)C1O (centres undefined)	-12%	-17%	1%[15.4 µM]	-12	-21%	4µM*
O=C(O)CC1=C(O)C(=O)N(c2ccccc2)C1c1ccc(Br)cc1 (centres undefined)	-13%	-3%	0%	6	13%	25µM*
Cc1ccc(S(=O)(=O)N2CCN(CC(=O)N/N=C/c3ccc(C)o3)CC2)cc1	7%	-9%	?	-1	-5%	-24%
COc1ccc(-c2cc(-c3ccccc3)nc3c2COc2ccccc2-3)cc1	nt	nt	nt	nt	nt	-1%[76.3 µM]
